About 3,700 (7%) of roughly 53,000 sequences were called active. This excerpt belongs to a sample that is enriched for actives. A number with no mark means an inactive call.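 How the source made its calls: active means gene knockdowns whose robust z-score for IL-1 alpha signal is at least 2 or at most -2, so actives lie on both sides; inactive means the rest.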
Assay: Components of the Cytosolic LPS Sensing Pathway: Gene Identification via Genome-wide siRNA Screen;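 further: robust z of the log signal after scaling to non-targeting control siRNA wells of the plate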
Conditions: RAW264.7 macrophages, IL-1a HTRF, actives lie on both sides, screened at 100 nM (by protocol), cells primed 5 h with Pam3CSK4 first
How it was run: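 RAW264.7 mouse macrophages reverse-transfected with single siRNAs (100 nM final) for 48h, primed with Pam3CSK4 for 5 hours, then transfected with LipidA for 24 hour. Supernatant IL-1a read by HTRF; values normalized to negative-control median, log-transformed robust z-scores.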
In the case of GGCCCUCAAACAGUGCAAATT against Chchd10, the z-score is reported as 2.09 (active).
In the case of CCUAGACGUGACUUAAUAUTT against Rabggtb, the z-score is reported as 2.09 (active).
GGAGUUUGGAAUAAAAAGGTT against Flt3 gave a z-score of -0.173.
GGAAGAAGUUGGAGAUGUUTT against Hsd17b11 showed a z-score of -0.629.
GGAAACCUAUGUCUCAAGATT against Mrps36 gave a z-score of -0.332.
With GCAUCCUGGCUUAUCCAUUTT against Hmgb1 the z-score was -0.393.
In the case of GCUGAUAACCUGAUCAACGTT against Nars, the z-score is reported as 0.0406.
In the case of CCAAGAGUUGUCAAUAUAATT against Crisp3, the z-score is reported as 0.768.
CCAUGAUUAAGGGUCUCUATT against Ldha gave a z-score of 0.111.
For GGAGGUUUUACUCAAACAUTT against Sec14l2, the z-score was 1.35.
In the case of GGGUGGCUAUGGACAAAAATT against Arl5c, the z-score is reported as 0.887.
With GGCGAGUUCAGGAGUUUACTT against Fmnl1 the z-score was 2.55 (active).
Work on CCUCUCAACCACUGACUGATT against Gpatch4 yielded a z-score of 0.836.
In the case of GGGCAUGAAAGAAUUCUUATT against D130040H23Rik, the z-score is reported as -2.83 (active).
With GCAGCAUUGACUGAAGAUCTT against Lce1m the z-score was -0.316.
UUUACCUUGUCACCGUCUUTT against Olfr1029 gave a z-score of 1.03.
In the case of GGAGUGCAGUACAAAGGACTT against Ahsa1, the z-score is reported as 0.872.
GGAGCAGACGAUAUGCAGATT against Copb2 showed a z-score of 0.559.
With GGAACACCAUCAAUAAACUTT against Tjap1 the z-score was -2.09 (active).
CCUAAUCUUCGUGCUUUACTT against Minpp1 showed a z-score of 1.4.
GGAAGACUUUGGCUUUGAATT against Tfpt showed a z-score of -0.165.
Work on GGAAUAUGUGUGGACUAGATT against Tor3a yielded a z-score of -0.265.
GCGUGAACCGUUUGAUGAGTT against 9030612E09Rik showed a z-score of 1.04.
GGACGUGUUUGGGAUUGUUTT against Csad gave a z-score of -0.765.
Work on GGAAGAUGAAGAUGAGAAUTT against Igbp1b yielded a z-score of -1.24.
For GGCUACAAGGAGAAGUUUGTT against Traf3, the z-score was 2.02 (active).
For CGUGAUUUCAUGCUGUGGCTT against Tal2, the z-score was -2.19 (active).
For GCGACUGUACAACGAAUUGTT against Clp1, the z-score was 3.34 (active).
For GGCUCCUACCAAUCUCACUTT against Calcr, the z-score was -0.548.
With CCUGGCUUACAGUACAUGCTT against Adarb1 the z-score was 1.21.
GGCAACUUUAUACACAAACTT against Vmn1r13 gave a z-score of -0.283.
For GGCCAGAAGAACUAACAGUTT against Cept1, the z-score was -0.11.
With GGGUACAAAGCAACAUUGGTT against Disp1 the z-score was 4.2 (active).
GGCUUUAAGAAUGUAUCGCTT against Dpp3 gave a z-score of -0.751.
GCAGUUAUCCGUAUUUAAATT against Ctnnbl1 showed a z-score of 1.18.
In the case of CCUCAUCAUAUUCUCCUGATT against Olfr869, the z-score is reported as -0.848.
In the case of GGAGCCAGAACCUGAAAUUTT against Ankrd1, the z-score is reported as 2.86 (active).
Work on GGUGCAAGUUUUUCAGUCUTT against Castor2 yielded a z-score of 0.411.
Sequence GGCUUGUGAAUGGAAAUAATT against Hsp90aa1 has a z-score of -0.416.
In the case of GGAAGUGUGAACUUCAUCATT against Zdhhc6, the z-score is reported as 2.78 (active).
Sequence CCUUGGAAUGCAUAGCCAATT against Sdk1 has a z-score of 0.285.
In the case of GGUCGUAAAAAUUGAAAUCTT against Lhcgr, the z-score is reported as 0.169.
For GGACACAAGGUCGCCAUCUTT against Tcf7l1, the z-score was -0.502.
For GGAACUUCUACAGUCCUCCTT against Parp16, the z-score was 0.193.
For CCAUUCUCCUCAGAUACUCTT against Slc25a17, the z-score was -1.38.
In the case of GGUCCAGAUCAGUUGACAGTT against Srsf5, the z-score is reported as 0.812.
Sequence GGUAGAAGCAGAGUUACCATT against Spata32 has a z-score of -1.64.
GGGAAGAUUUUUCUGAUCUTT against Kcnk13 showed a z-score of -1.52.
Work on GCCACUUAAUGUCACUUUATT against Bag2 yielded a z-score of 0.652.
For CCUAUGGCCAUGAUCCUUATT against Olfr575, the z-score was 1.29.
CCGAAGUGCAACAAGCCAATT against Abl2 showed a z-score of 1.17.
With GGAGGUGGAACUGCUGUAUTT against Fam180a the z-score was -0.257.
For GCUGGCGGAGCAAACUCAATT against Foxd3, the z-score was 0.756.
In the case of GGAACAUUGGUGUUACAGCTT against Atp5j, the z-score is reported as 2.29 (active).
GGAAAGCAAGUCGUAAGCCTT against Mrps10 gave a z-score of -0.755.
For GGUGAUCAGCAUGGUGGGUTT against Pold1, the z-score was 0.208.
With GGUUAGAGGAAAGGUUUAUTT against Htr1f the z-score was 5.07 (active).
With GGGUGGAGAACCAAGUUUUTT against Tmed6 the z-score was 3.21 (active).
Sequence GGAAGGAAAACCUUUCAACTT against Cyp2j6 has a z-score of 0.975.
With GGACGUGCUUACAUUGUACTT against Pcdhb9 the z-score was -0.212.
In the case of GGGCAAGACUUAAUUUUGGTT against Dppa1, the z-score is reported as -0.36.
In the case of CGAAGUGAAGAUUUACAGCTT against Nol10, the z-score is reported as -0.106.
Work on GGCUGUCAGUGUUUACAGGTT against Srd5a1 yielded a z-score of -0.247.
GGCAGAGAAUCAGCUCCUUTT against Il16 gave a z-score of 0.377.
In the case of GGCAUCUUCGAAAAAUGAUTT against Reck, the z-score is reported as -0.552.
Sequence CCUCAUGUCUACAAAGUUATT against Gvin1 has a z-score of -1.14.
With GGGCAUUGGGAUCCUCAAUTT against Olfr139 the z-score was -0.734.
GCGCACAAGCCUUACUAAATT against Zfp560 showed a z-score of 0.0854.
GCUUAUAAUGGCAAUAUUGTT against Nvl gave a z-score of 0.275.
GGGAGUGGCUCCUCAGAAATT against AW549877 gave a z-score of -1.98.
With GGAGUGAAGGUUCAGAUCCTT against Asic2 the z-score was 3.1 (active).
In the case of CGUGUAUCGUUGUCUGAAUTT against Donson, the z-score is reported as 2.75 (active).
Sequence GUGGAAAACAAGUGGCGGUTT against Cox7c has a z-score of 0.241.
For CGGGAUCUUAGAAGAGCAATT against Ptpre, the z-score was 2.6 (active).
With GGAACCAGGUAGCAGAUCUTT against Cdk2ap2 the z-score was -2.61 (active).
With GGCCAUCACUAAAUAAUGGTT against Ctdspl2 the z-score was -0.123.
Sequence GGCUUCCAUUACCAUGAUGTT against Olfr381 has a z-score of -0.318.
Sequence CCAAUGUGCUCAUGCUCUATT against Nodal has a z-score of 1.06.
Sequence CCAAGCCUAAUAAAAUUCCTT against Lsr has a z-score of 0.867.
Work on GGGCAUGAUUUUCACUUCCTT against Gpr150 yielded a z-score of 0.79.
With GUUUGUCUAGCUUCAGAUGTT against Rims4 the z-score was 1.78.
Sequence CCCUUCUCACUAACAUACATT against Dach1 has a z-score of 1.18.
For GGAGUCUCCCAAAUGAAGATT against Son, the z-score was -2.84 (active).
For GGAGCAGAGAAACUUCUCGTT against Gigyf1, the z-score was -2.09 (active).
Sequence GGACAAAGUGAAUUAUAGCTT against Tmem123 has a z-score of 1.12.
Work on GCGCAGUCAGACCAUAUAUTT against Fbxl5 yielded a z-score of -0.874.
With CCCUGAAGGCUUACUUUUUTT against Cfap299 the z-score was -0.231.
Work on CCUUCUGCGGCUCAGUCUATT against Bach2os yielded a z-score of -0.199.
GCCCUUUGGAAGAAUACUCTT against Golt1b gave a z-score of -1.12.
Sequence GCUCAUCAAGCUGUACCUATT against Eif2b1 has a z-score of 1.16.
Sequence GGGACCAGAACCACAAACATT against Ghsr has a z-score of -1.62.
In the case of CCCUCACAGUAACCUGUCGTT against Espl1, the z-score is reported as -2.56 (active).
With GGCCUAUAAGUUGGACUCCTT against Sstr5 the z-score was -0.897.
GGAGACUUUGAAAAAAGACTT against Mrps31 gave a z-score of 0.5.
GGGAAUCAACGCAAAGUUGTT against Pcdhga5 gave a z-score of -0.00294.
GGGUCACGUGCUGUCUCAUTT against Slc22a20 gave a z-score of -1.55.
In the case of GGAAACAAGAUUACAUCAATT against Adamts2, the z-score is reported as 2.04 (active).
GGACAAGUUUGACUGUUACTT against Als2cl gave a z-score of 0.158.
GGAGUUUAAGAAGACGCACTT against Slc26a3 gave a z-score of 1.62.
For GGACAAGUUCUGUUGGUAUTT against Zfp275, the z-score was 0.121.
Sequence GGGACAAUGUACAUCUACUTT against Dnaaf6b has a z-score of -0.199.
GGACAUUGACACUUCCCUGTT against P2rx5 showed a z-score of -1.85.
With GGCAUUUGUAAUUCCAGUUTT against Spata33 the z-score was 0.456.
For CCACAGACUCUUAAUUAGATT against Ap3b1, the z-score was -2.14 (active).
Sequence “GGGCAUGUGAUAGAACAAUTT against Stoml1” has a z-score of -0.701.
Work on GGUGGCUCAGAAAUCCUAUTT against Rbpjl yielded a z-score of -0.206.
Work on GUGCAUUGUCUUUUGUAGATT against Olfr1095 yielded a z-score of -0.753.
Sequence GGCAAGAAAGGACCAAUGGTT against Cln8 has a z-score of 0.206.
With GCCUAUCUACGACCUCAUCTT against Kel the z-score was -0.768.
